Measurements: PubChem BioAssay AID1159506 (National Center for Advancing Translational Sciences (NCATS), 2015)
Whole data set: some 59,000 sequences, median the read-out near -0.00055, cut for the lowest 2% near -2. The entries come from a sample that favours the lowest values as a whole.

assay: Identification of proteins required for the processing of the EWS-FLI1 nascent transcript; conditions: TC32 Ewing sarcoma NR0B1-luc vs CMV-luc (EWS-FLI1 target promoter against control promoter), 48 h; screened at 20 nM (by protocol);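 note: robust z of luciferase light less the median z of siRNAs with the same seed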
Experimental: Ewing sarcoma (ES) cells depend on the EWS-FLI1 fusion transcription factor for cell survival. Using an assay of EWS-FLI1 activity and genome-wide siRNA screening we have identified proteins required for the processing of the EWS-FLI1 nascent transcript. Parallel genome-wide siRNA-mediated RNAi screens were conducted in Ewing sarcoma TC32 cell lines expressing a luciferase (luc) reporter protein driven by either the promoter of the EWS-FLI1 target gene NR0B1 (TC32-NR0B1-luc) or the CMV promoter (TC32-CMV-luc). Luciferase activity was assessed 48 hours post siRNA-transfection.
Twenty microl of serum-free media containing Lipofectamine RNAiMax (0.05 microl) was added to wells containing siRNA (0.8 pmol). Lipid and siRNA were allowed to complex for 45 min at ambient temperature before addition of 600 cells in RPMI-1640, 20% FBS to yield final transfection mixtures containing 20 nM siRNA in RPMI-1640, 10% FBS. Luciferase expression was measured using OneGlo (Promega, Madison, WI). The genome-wide screening campaign was conducted using Ambion's human genome library version 4.1 (Ambion, Austin TX). This library targets approximately 21000 human genes, three siRNAs per gene. Each siRNA is arrayed in an individual well of a 384-well plate. Parallel transfections were conducted in TC32-NR0B1-luc and TC32-CMV-luc cell lines and luciferase expression (OneGlo, Promega) was assayed 48 h later on a PerkinElmer Envision 2104 Multilabel plate reader (PerkinElmer, Waltham, MA). Qiagen's AllStars Negative control was incorporated on all screening plates for normalization (16 wells per plate). Qiagen, Germantown, MDsiGL4 was incorporated as a positive transfection control (16 wells per plate) on all plates. […] The raw luciferase data for the NR0B1- and CMV-luc screens were normalized and z-score-MAD transformed using standard methods (Chung et al., 2008). The miRNA-like seed sequence of every siRNA was determined and the median z-score for all siRNA sequences with the same seed sequence was calculated. This z-score was subtracted from the z-score associated with each siRNA with that seed sequence to generate a seed-adjusted z-score value (Z) that was used when the results for the three siRNAs corresponding to each gene were compared (Marine et al., 2012)

Sequence | seed-corrected z-score
UCUGUAUCAAUGAUUAAAC against ICE2 | 0.6
UUUAUUCUAAACACGUACU against RHBDD3 | -0.246
UCCGGAUACACUUCACUAC against ANXA6 | -0.467
UCUAUUUUGACCGAGUAUG against CKAP4 | 0.169
AUAGCUUCCACUUUAGCGG against KDM5A | -3.29
UGUUCUUGUAUUUCGCUUG against ZBED9 | -0.528
ACAGUUUCGAAGGCGAAUG against ABCB9 | -1.83
UCUUGAUAAGAGACCAGCU against PRR3 | 0.373
UCUGUAAACAGCUUGAUGA against GLP1R | -0.289
UGCAGUAGAAUUUACACGC against RB1 | -2.42
UUCUGUAUCUGCUCCUUGU against PFDN2 | 1.09
UCAUAGUUGAGCAAGGUGG against AOC3 | -0.116
UUCUCGAUCAUCCUGAUCU against BGN | -3
UUGGAGAUAAGGGUUCUUG against MSTO1 | -2.21
UUCAAAAACCACGAUGUUG against CLDN8 | 0.491
UAGGUUACGUGUCCAGAGG against NR2F6 | -0.85
AAACUGUGCAAAAGUCUCU against APCDD1L-AS1 | -0.722
UCAGGAUCAAGCAUGUUCC against LOC645177 | -0.115
UCUCUUUAUGCAGCUGACA against LTF | -2.1
UUAGCAAGCAUCCUUUCGC against LTN1 | -0.45
UCCAUGUUGACUAAGAUUC against GRHL3 | -0.595
UUUAAGGCAUCAUCUAGAC against DHFR | -0.615
AUCGGGAAGAGAGUGUAUC against PTAFR | 0.45

Sequence | seed-corrected z-score
UGAGGUACAGUGAACAAGG against TMEM110 | -0.57
UGUGAAAGAGGCGAAAUGC against ELAC1 | 0.216
UCUUGUCGUAGUUCGUGGG against DUS3L | -2.02
UACUGCUUCGUAUCUGUCC against PIH1D2 | -2.13
UAAGUUGCGAGCGUAGUGG against GAL3ST4 | -3.11
UAAGAUGAGAGAGUGUCCA against TAS2R1 | 0.755
AUCAAUGACAUAAUCGCUG against SHANK3 | -0.601
AAUGAGGCAGGCAUGUUGG against PNMT | 1.18
AUAGUUCCUUUGACUAUGG against IKZF5 | -0.306
UGAACCACCAGGGUAUACG against CDH1 | 1.03
AGUGGAGUUAGAUAGUUGG against KDM6A | -4.37
UCUGAUUCCGCUUCUGAGC against SIGLEC10 | 0.63
AUAGUAAUGCCGGAACAGC against GPR108 | -2.74
UUUGCAUCCCUCGCACUUG against MT3 | 0.331
AUUGUAAUCGCGAAUAUCC against MESDC2 | 0.809
UUGAGUGCAACUUCAAGUC against OPTN | 2.17
UCUGGUUUUAGUAUUCUUA against NBEAL1 | -0.389
AAAUAUAUCUCUUGGAUCU against LRRC75A-AS1 | 0.788
UACUUUGCGACCAUUUAGG against PABPC3 | -1.3
UAAGCUGCGUGUUUUUAUC against TRIM14 | -2.45
AAUCUUUGGAGUACGCUGG against B2M | -0.0765
UAGGUCAAGAUAACCAUGC against OR8K1 | -13.9
AAUCUAACAAAUGAAGGUG against EIF2A | 0.719

Sequence | seed-corrected z-score
AAUGGUAGUAGCGGAAUCG against SLC12A6 | -1.16
UGUUCUUUAAGCCUUUCCA against BLOC1S5 | -0.0488
UUAGCUGCAUCCUUGCUGG against CELSR3 | -2.13
CUGCUUCUGAGCGUUUGCG against MED14OS | -2.09
UAUCGCUCCUGACUAUUGC against PPP1R10 | -0.157
UCAGCUCGGAUUUCACGGC against SHISA7 | 0.404
AAGUCUACAAGUGAUCUCU against ATP6V0E2-AS1 | -2.23
UUCAUUGCGAUUAGCCUGC against ANXA13 | -0.522
AUACUGAAAAUAGUACAUG against KMT5A | 0.332
UUUACGAUAAUCAACCUUC against BCO1 | 0.641
UCAGCAGAUCUUGACAGUC against LYZL6 | 0.253
UCAAAGGUCACGGUCAGGA against PRDM15 | -1
UCGGAUGUAUCUGAGGUGC against DCAF8L1 | -0.269
UGUUAGGUAAGGCUAGGUC against UTS2B | 0.63
ACAGAUCAAAGAACUGUCC against LGALS4 | 0.144
AUUCACACCAGUAUUAGUG against KIAA1456 | 0.152
AUUCUUCUAGGCAUUGCCC against PDE6D | 0.469
UAUCUUUCCUGGUAUGUCA against LPCAT3 | -0.533
UUCCGUUCCACCUCCAUCA against SPATC1 | -2.15
UAGAAUCCCACUGCGAUGC against TTYH3 | -0.966
UCUCGGUCGAUGAAGUACC against KCTD7 | -3.05
UGGUGUAACUUCAACAUCG against ATP13A4 | -2.09
UUCGGACUCAGCUUCUCCA against EXD3 | 0.0948

Sequence | seed-corrected z-score
UGUCCUACCACAGUCUUCA against LINC00703 | -0.2
UCAGGGUUAGAGGUAGUGG against SMCR8 | 0.401
AAUGAGAUAAUGUUGGUCA against SNX29P1 | -1.77
UUCUUCAUUCCUGCUAGGC against EEF1B2P5 | -0.108
UCAUUGUCCGAUGCCUUGG against SLCO1B3 | -0.953
UCGCUGAUCAGCAUGACCU against ITFG2 | -0.4
UAAUCUUUAUUGUCACUAG against GRB7 | -0.659
UUGACAGCAAUCACAGUGG against AWAT2 | 0.583
UCUGGACACGGCUUAUUGC against C17orf58 | 0.125
UUUGGGUAAAUAAUCCUUU against C4orf45 | -1.15
UAAGAAAUGAUGCUCAAUG against LMAN1L | -0.257
UCCAGUUCCAGAACUAUCU against HES2 | 0.537
UUUUAUUCCCUGUAUCAUG against ZNF619 | -2.89
AUAGAUCUUUAUAUAAGCC against ATL1 | -0.744
AUCUUUAUCAUUGGGCAGG against SCAF1 | -0.941
UAUUUGUAGCCCAAGAAGG against YIF1B | 0.101
UUGUUACUAAGAUCAACAG against PIWIL4 | -0.273
AAUGUUGUCAUAGCCGAUG against PSTPIP2 | -0.92
UGUACUUUAAUAGAGAUAC against MRPS10 | -0.197
UUCCCUCUUUGGGUCUUCC against SNX11 | 0.0123
AGCUGUUCAAUGUCAAAGC against INMT | -4.2
UUGUGGGUGGUGAAGAGGC against EPOR | 0.293
UCCAGUUUUCGGAUCUUCC against MRPL40 | -2.5

Sequence | seed-corrected z-score
UUUCGUCUCAGCACUGCAC against ANKMY1 | 0.0118
UUCUAGCUCACUGAAGUCC against PYGL | -0.371
UAAUGACAUAUCGACAUUU against MIDN | -0.523
AACUAGAAUAAAGAAGAUG against SLC6A9 | 0.0838
UUUCUUACACCAUGAGACG against INTS4 | -0.309
UUGUUUUCACUUCCAAUGC against FCAMR | -0.0643
AGACGAUCAAGCUCUGGUG against CYB5R4 | -0.548
ACAGAUGUCACACUCGAAG against ZNF581 | 0.251
ACAGCUAUAAAGGUGAUCC against MTMR1 | -2.56
AUAGGGUAUAGCUCCAGUC against CIART | 1.2
AAAACUUCAAAUACCAUGC against SRPK1 | -1.05
AACCGGAUUAAGGAAAGUG against BTBD1 | -0.375
UACUAACUUUUCGAUGUCC against MX2 | 0.257
UGAGCACAGAAAGUGGACC against SNRPD2P1 | -0.553
UCAUGUAUAAACAGUCGCC against ALDH7A1 | 0.368
UUGGAUCCAGUUGAUAACG against EPCAM | 0.867
UUCUUGACGUGCUUCAUUC against SCO1 | -0.488
UCCUGGAUUGGGAAGGUGC against C9orf172 | -0.383
UAUUCGUUAUCAAAUUGUG against TMOD3 | 0.393
UAGUUGUCGACGAGCACGC against MUC5AC | -2.79
AAAAUAGAGGUCACCAUAC against C1orf35 | 0.456
UAAAGGCAUAGUUUCCCUG against RGS7BP | -2.71
UUCUGCGUCACUUUCUACC against CRNKL1 | -0.902

Sequence | seed-corrected z-score
UAAAGUACUGUCGUCAAUG against STOX2 | -2.26
AUUGUUACUAUUGGACAGG against RFPL4A | 0.248
AAUGGUGUCAGUUCCUCUG against ETFA | 0.854
UGACGUGAUAGCUUGAACC against EXPH5 | 0.908
UGAUGUACUGUGGAAGGUC against MAST3 | -1.59
UCUUGUCGAAAAGCUCACC against KIAA1161 | 0.789
UUUCCGGAUCAGACCGUGC against RPS29 | 1.1
AUAGAAGUCAACCUCAUUC against CASQ2 | 0.181
UCCAUGUCAUGUAAAUUUC against MR1 | -0.441
UCAGCUGAUAUCUUGUUGC against UBOX5 | 0.0283
UAUUCACCCAGAACUGUUG against CYP24A1 | 0.031
AAAGCUGCGUCUUGUCUCG against LDLRAD2 | -3.83
UAGUUGUCACCAUCCGUGC against DSE | -2.48
UGUUGUUGUGACAAAAUCG against EIF5 | 0.296
UCUUCGUCCACAUUGGUUC against EPG5 | -11.6
UGGUCUGCAAAGGUAAUGC against PLRG1 | 0.251
UUAUGCUAAAAUCUACUCC against TNKS2 | -1.04
UGAACUUCUGGAGUCCCUC against CCDC115 | 1.1
